In PubChem BioAssay (NCI):
About 83,000 compounds went through this panel and 20% of them were active in at least one assay; those are over-represented in the sample as a whole.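 In brief: 96-well plates, 48 h treatment, single concentration, percent growth endpoint.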 Values without a mark were called inactive. Activity calls are given as the source filed them. How the source made its calls: active means growth percent below 10; inactive means the rest.

How the values were obtained:
Assay in all cases: NCI-60 one-dose screen, 48 h (100 = growth as untreated, 0 = no growth, -100 = all killed)
Conditions in all cases: 10 µM unless noted
[1] = system: NCI-H23 lung
[2] = system: NCI-H226 lung
[3] = system: NCI-H322M lung
[4] = system: HOP-62 NSCLC
[5] = system: NCI-H460 lung
[6] = system: NCI-H522 lung
[7] = system: A549/ATCC NSCLC
[8] = system: 786-0 renal
[9] = system: COLO 205 colon
[10] = system: DU-145 prostate
[11] = system: K-562 leukemia
[12] = system: MALME-3M melanoma
[13] = system: MDA-MB-231 breast
[14] = system: RXF 393 renal
[15] = system: SF-268 CNS
[16] = system: SF-295 CNS
[17] = system: SF-539 CNS
[18] = system: UACC-257 melanoma
[19] = system: M14 melanoma

Row | Structure (SMILES) | growth [1] | growth [2] | growth [3] | growth [4] | growth [5] | growth [6] | growth [7] | growth [8] | growth [9] | growth [10] | growth [11] | growth [12] | growth [13] | growth [14] | growth [15] | growth [16] | growth [17] | growth [18] | growth [19]
1 | Cc1ccc(Nc2cc(Cl)c([N+](=O)[O-])cc2[N+](=O)[O-])cc1 | 63.8% | 25.9% | 86.7% | 62.8% | 52.7% | -41.7% (active) | 76.7% | 23.5% | -31.2% (active) | 46.7% | 13.3% | 70.4% | 18.3% | -41.2% (active) | 27.7% | 99.4% | 21.7% | 73.6% | 34.7%
2 | C=CCOc1ccc2c(C)cc(=O)oc2c1 | 102% | 109% | 126% | 112% | 99.6% | 93.3% | 89.6% | 109% | 138% | 109% | 99.4% | 132% | 128% | 134% | 109% | 99.8% | 103% | 105% | 122%
3 | O=C(CCl)N1c2ccccc2Oc2ccc3ccccc3c21 | -48.4% (active) | 3.48% (active) | 91.4% | -16.6% (active) | 2.15% (active) | -83.1% (active) | 30% | -89.4% (active) | -94.2% (active) | -7.27% (active) | 2.96% (active) | -49% (active) | -26.8% (active) | -83.7% (active) | -39.3% (active) | -15.8% (active) | -80.1% (active) | 8.99% (active) | -70% (active)
4 | C=C(COC(C)=O)[C@H]1CC/C(C)=C/CC/C(C)=C/CC[C@@]2(C)O[C@H]2C1 | 106% | 108% | 102% | 107% | 106% | 95.3% | 105% | 96% | 148% | 109% | 100% | 93.5% | 107% | 112% | 97.2% | 110% | 114% | 100% | 106%
5 | COCc1nc(NS(=O)(=O)c2ccc(N)cc2)nc(C)c1Br | 97.1% | 98.2% | 99% | 91% | 106% | 76.7% | 94% | 100% | 108% | 116% | 98% | 94.6% | 106% | 101% | 109% | 93.6% | 100% | 104% | 101%
6 | Nc1nc(N)c2cc(NCc3ccc(Cl)c(Cl)c3)ccc2n1 | -88% (active) | -74.8% (active) | -79% (active) | -85.6% (active) | -75.7% (active) | -69.8% (active) | -90.2% (active) | -89.7% (active) | -90.7% (active) | -94.8% (active) | -62.2% (active) | -64.9% (active) | -86.8% (active) | -82.7% (active) | -83.2% (active) | -80.5% (active) | -89.9% (active) | -83% (active) | -84% (active)
7 | O=[N+]([O-])c1ccc(N/N=C/c2ccccc2O)nc1 | 33.9% | 83.3% | 39.6% | 32.7% | 15% | 9.71% (active) | 31.4% | 21.8% | 14.6% | 48.7% | 21.9% | 78.5% | 52.3% | 38.1% | 40.1% | 35.2% | 42.9% | 32% | 29.5%
8 | COc1cc(C2CC(c3ccc(Cl)cc3)=NN2C(C)=O)ccc1Oc1nc2c(c(=O)n(C)c(=O)n2C)n1C (stereo not drawn) | 84.2% | 76.8% | 72.9% | 98.7% | 88.1% | 92.5% | 59.7% | 111% | 102% | 65.2% | 101% | 100% | 85.8% | 86.8% | 56.8% | 62.6% | 102% | -8% (active) | 67.8%
9 | C#C[C@]1(O)CC[C@H]2[C@@H]3CC=C4c5sc(-c6cccc(Br)c6)nc5CC[C@]4(C)[C@H]3CC[C@@]21C | 82.9% | 97.9% | 73.5% | 91.5% | 78.1% | 62.3% | 81.2% | 51.9% | 118% | 88.6% | 6.54% (active) | 100% | 79.9% | 37.3% | 72.4% | 55.5% | 37.6% | 80.7% | 69.3%
10 | CCOC(=O)C#Cc1c(C(=O)OCC)nnn1[C@@H]1O[C@H](COC(C)=O)[C@@H](OC(C)=O)[C@H]1OC(C)=O | 93.4% | 92.2% | 101% | 109% | 108% | 50% | 78.3% | 102% | 45.6% | 100% | 28.5% | 101% | 107% | 70.2% | 97.8% | 103% | 101% | 64.3% | 92.1%
11 | c1ccc2oc(-c3cnc4nonc4n3)cc2c1 | 94.8% | 92.1% | 87.7% | 84.7% | 95.8% | 78.3% | 96.4% | 103% | 103% | 114% | 103% | 105% | 87.9% | 112% | 99.7% | 103% | 101% | 99.2% | 106%
12 | O=C1/C(=C/N2N=C(c3ccc(Cl)cc3)CC2c2ccccc2O)SC(=S)N1c1cccc(C(F)(F)F)c1 (stereo not drawn) | 53.8% | 63.3% | 71.4% | 69.1% | 44.6% | 30.3% | 38.6% | 66.4% | 71.2% | 63.4% | 42.6% | 79.6% | 44% | 67.4% | 48.1% | 64.7% | 76.1% | 94.5% | 48.2%
13 | CS(=O)(=O)c1ccc(C(=O)N/N=C/c2ccc3c(c2)OCO3)cc1 | 96.9% | 91.1% | 96.2% | 96.8% | 107% | 86% | 67.7% | 102% | 110% | 108% | 85.5% | 105% | 107% | 120% | 104% | 101% | 105% | 59.1% | 106%
14 | O=C(N/N=C\c1cc(Br)ccc1O)c1ccncc1 | 43.5% | 39.9% | 41% | 15% | 6.66% (active) | -27.2% (active) | 55.6% | 18.4% | 7.89% (active) | 39.4% | 20.3% | 46.5% | 46.6% | 54.9% | 35.4% | 55.7% | 34.3% | 11.5% | 19.2%
15 | Nc1c(C(=O)Nc2cccc(Cl)c2)sc2nc3c(cc12)C(=O)CCC3 | 38% | 57.9% | 71.8% | 47% | 10.3% | 14.6% | 28.2% | 47.7% | 10.2% | 11.6% | 22.8% | 49.7% | 43.9% | 25.9% | 63.1% | -20.2% (active) | 27.3% | 68.9% | 26.9%
16 | O=C1/C(=C/c2ccccc2)SC(=Nc2ccccc2)N1Nc1ccccc1 | 13.8% | -40.1% (active) | 26.9% | 39.4% | -25.2% (active) | -5.53% (active) | 15.5% | -31.4% (active) | 0.201% (active) | 22% | 4.55% (active) | -14.6% (active) | 12.1% | -58% (active) | 26.9% | 16.2% | 5.85% (active) | 10.5% | -59.3% (active)
17 | CS(=O)(=O)c1ccc(C(=O)N2N=C(c3ccccc3)CC2c2ccc3c(c2)OCO3)cc1 (stereo not drawn) | 101% | 88.7% | 99.6% | 83.1% | 98.5% | 87.2% | 80.2% | 90.8% | 81.4% | 97.4% | 59.9% | 104% | 96.2% | 98.4% | 95.2% | 100% | 103% | 79.2% | 95.7%
